In PubChem BioAssay (NCI):
Compounds without any hit were thinned out: in the full panel of roughly 83,000, 20% have a hit.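 Activity criterion: percent growth below 10, measured after cells in 96-well plates were exposed to a single compound concentration for 48 hours.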 A number with no mark means an inactive call. Calls of active or inactive are those of the source.

The molecules below were run on HCT-116 colon (assay: NCI-60 one-dose screen, 48 h (100 = growth as untreated, 0 = no growth, -100 = all killed)). Conditions: 10 µM unless noted.

Row | SMILES | growth
1 | CSc1ccc(-c2n[nH]nc2-c2cc3ccccc3s2)cc1 | 30.5%
2 | Clc1ccc2c(NCCCNc3nc(-n4ccnc4)nc4ccccc34)ccnc2c1 | 88.3%
3 | CN1CCN(c2nc(NCCCNc3ccnc4cc(Cl)ccc34)c3ccccc3n2)CC1 | 37.3%
4 | CN(C)c1ccc(NC(=O)c2ccc(/C=C/C(=O)c3ncc[nH]3)cc2)cc1 | 46.4%
5 | COc1ccc(S(=O)(=O)N2CCCCC2)cc1NC(=O)c1[nH]c(C)c2c1CCCCC2=O | 17.6%
6 | CCn1c(O)c(/C=N/NC(=O)C(C)c2ccc(CC(C)C)cc2)sc1=S (stereo not drawn) | 11.6%
7 | Cc1nn(-c2cc(=O)[nH]c3ccc(Cl)cc23)c(N)c1C#N | 101%
8 | O=C1/C(=C(/c2ccccc2)N2CCOCC2)Cc2ccccc21 | -46.3% (active)
9 | O=C(COc1cccc(/C=C2\COc3ccccc3C2=O)c1)Nc1nccs1 | -100% (active)
10 | CCN=C1C=CC(=C(c2ccc(N)cc2)c2ccc(N(CC)CC)c(C)c2)C=C1 | -17.5% (active)
11 | O=C(C(=O)c1ccc2c(c1)OCO2)c1ccc2c(c1)OCO2 | 101%
12 | COc1ccc(/C=C2\Oc3cc(OCCCCN4CCCC4)ccc3C2=O)cc1 | 5.32% (active)
13 | COc1cc(-c2nn(-c3ccc(Br)cc3)cc2C(=O)O)ccc1O | 97.9%
14 | O=c1ccccc(-c2ccc(-c3ccco3)cc2)c1O | 21.8%
15 | Cn1cc(C(=O)c2nc(-c3c[nH]c4ccc(Br)cc34)no2)c2cc(F)ccc21 | 104%
16 | COc1ccc(O)c(N=Nc2nccs2)c1 | 65.5%
17 | CCc1nc(N)nc(N)c1C#CC(C)c1cc(-c2ccnc(C)c2)c2oc(C)nc2c1 (stereo not drawn) | 11.6%
18 | CC(=O)Nc1ccc(-n2c(O)c(/C=N/NC(=O)Cc3ccccc3Nc3c(Cl)cccc3Cl)sc2=S)cc1 | 95.3%
19 | O=Nc1c(O)c(Cl)cc2ccccc12 | 31.5%

Row | SMILES | growth
20 | FC(F)(F)c1ccc(-c2cn3nc(-c4c[nH]c5ccc(Br)cc45)sc3n2)cc1 | 93.1%
21 | Cn1cc(-c2nonc2-c2c[nH]c3ccccc23)c2cccnc21 | 24.3%
22 | Cn1cc(-c2nonc2-c2cn(C)c3ccc(F)cc23)c2ccccc21 | 11.6%
23 | Brc1ccc(-c2csc(Nc3ccccn3)n2)cc1 | 81.3%
24 | Clc1ccc2c(NCCNc3nc(N4CCOCC4)nc4ccccc34)ccnc2c1 | -7.53% (active)
25 | COc1ccc(-c2cc(-c3ccc(Nc4ccnc5cc(Cl)ccc45)cc3)nc(N3CCOCC3)n2)cc1 | 52.8%
26 | COc1cc2c(cc1-c1c(C)noc1C)ncc1nc(C3CCCC3)n([C@H](C)COC(F)F)c12 | 31%
27 | CCOc1cc2ncc(C#N)c(Nc3ccc(OCc4cccc(F)c4)c(Cl)c3)c2cc1NC(=O)CCCCC1CCSS1 (stereo not drawn) | 75.6%
28 | Oc1ccccc1-c1nnc(CNc2ccc(Cl)cc2)o1 | 42%
29 | COc1cc2c(cc1-c1c(C)noc1C)ncc1nc(C3CCCCC3)n([C@H](C)COC(F)F)c12 | 28.4%
30 | COc1cc(/C=C/C(=O)Nc2cccnc2Nc2ccc(F)cc2)cc(OC)c1OC | 96.3%
31 | Cn1c(NCCc2ccc(O)c(O)c2)nc2c1c(=O)n(Cc1ccc(Cl)c(Cl)c1)c(=O)n2C | 64.8%
32 | Cc1ccc(C2=NN3C(C2)c2cc(Br)ccc2OC32CCN(Cc3ccccc3)CC2)o1 (stereo not drawn) | 99.6%
33 | O=C1/C(=C/C(Cl)=C/c2ccccc2)SC(=S)N1CCc1ccc(O)cc1 | -62.3% (active)
34 | NC(=O)c1cc(Br)ccc1NC(=O)/C=C/c1ccccc1 | 38%
35 | CC(O)CN(CC(C)O)c1ccc2c(c1)Cc1cc([N+](=O)[O-])ccc1-2 (stereo not drawn) | 89.6%
36 | C=C1C(=O)O[C@H]2[C@H]1CC/C(COC(=O)c1cc3cc(OC)ccc3[nH]1)=C\CC[C@@]1(C)O[C@@H]21 | -94.8% (active)
37 | COc1cc(C(=O)/C=C/c2cccnc2Nc2ccc(Cl)cc2)cc(OC)c1OC | -55.7% (active)
38 | O=c1cc(CSc2nnc(SCc3cc(=O)oc4c3ccc3ccccc34)o2)c2ccc3ccccc3c2o1 | 104%
